Test results published in article PMC7862700, “An all-to-all approach to the identification of sequence-specific readers for epigenetic DNA modifications on cytosine”.

Assays:
Assay in all cases: DAPPL (digital affinity profiling via proximity ligation, sequencing); 10 mM Tris-HCl pH 7.5, 50 mM NaCl, 1 mM DTT, 4% glycerol, room temperature, 30 min; GST-TFs on glutathione beads, 16-mer random dsDNA library, 0.1% formaldehyde crosslink after washing; high values mean tight binding
Conditions in all cases: protein: recombinant; tags: N-terminal GST; dsDNA, one strand shown
ERF = biological target: T1, ERF (Homo sapiens, UniProt P50548 1-548)
T1 sequence: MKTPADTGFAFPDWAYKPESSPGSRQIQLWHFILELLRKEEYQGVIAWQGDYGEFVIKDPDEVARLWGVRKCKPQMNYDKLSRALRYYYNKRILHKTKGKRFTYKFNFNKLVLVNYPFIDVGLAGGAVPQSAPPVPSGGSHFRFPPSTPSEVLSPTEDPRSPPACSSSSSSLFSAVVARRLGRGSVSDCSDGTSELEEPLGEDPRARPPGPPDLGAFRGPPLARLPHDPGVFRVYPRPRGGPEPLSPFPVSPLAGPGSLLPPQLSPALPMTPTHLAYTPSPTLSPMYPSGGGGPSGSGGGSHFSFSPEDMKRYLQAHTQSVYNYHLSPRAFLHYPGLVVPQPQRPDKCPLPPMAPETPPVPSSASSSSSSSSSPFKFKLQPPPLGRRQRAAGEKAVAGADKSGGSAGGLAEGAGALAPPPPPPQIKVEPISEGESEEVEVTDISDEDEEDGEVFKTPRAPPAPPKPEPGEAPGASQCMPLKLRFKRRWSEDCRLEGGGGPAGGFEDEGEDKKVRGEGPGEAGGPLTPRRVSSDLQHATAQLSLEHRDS
Method in brief: (§1)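 Yeast served to express human transcription factors as GST fusions, which were then captured on glutathione beads and labelled with DNA barcodes. Pooled with a tag-only sample, they were incubated with 200 nmole of a 16-mer random double-stranded DNA library for 30 min at room temperature in Tris/NaCl/DTT/glycerol buffer, washed, crosslinked with 0.1% formaldehyde, ligated by proximity, amplified by PCR and sequenced. Dividing each hexamer's read frequency for a factor by its frequency for the tag-only sample gives the binding signal.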

ETV3L = biological target: T2, ETV3L (Homo sapiens, UniProt Q6ZN32 1-361)
T2 sequence: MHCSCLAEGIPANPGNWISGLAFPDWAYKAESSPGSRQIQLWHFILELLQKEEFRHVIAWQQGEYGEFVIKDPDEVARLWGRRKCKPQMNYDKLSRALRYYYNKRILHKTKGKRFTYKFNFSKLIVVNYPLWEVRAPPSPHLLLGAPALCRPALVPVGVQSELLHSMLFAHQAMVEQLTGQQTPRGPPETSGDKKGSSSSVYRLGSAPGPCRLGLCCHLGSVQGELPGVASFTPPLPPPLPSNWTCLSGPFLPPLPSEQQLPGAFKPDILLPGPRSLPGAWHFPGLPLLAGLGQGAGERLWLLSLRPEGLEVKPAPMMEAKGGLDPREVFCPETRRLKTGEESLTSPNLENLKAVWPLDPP
Method in brief: as §1

ETS2 = biological target: T3, ETS2 (Homo sapiens, UniProt P15036 1-469)
T3 sequence: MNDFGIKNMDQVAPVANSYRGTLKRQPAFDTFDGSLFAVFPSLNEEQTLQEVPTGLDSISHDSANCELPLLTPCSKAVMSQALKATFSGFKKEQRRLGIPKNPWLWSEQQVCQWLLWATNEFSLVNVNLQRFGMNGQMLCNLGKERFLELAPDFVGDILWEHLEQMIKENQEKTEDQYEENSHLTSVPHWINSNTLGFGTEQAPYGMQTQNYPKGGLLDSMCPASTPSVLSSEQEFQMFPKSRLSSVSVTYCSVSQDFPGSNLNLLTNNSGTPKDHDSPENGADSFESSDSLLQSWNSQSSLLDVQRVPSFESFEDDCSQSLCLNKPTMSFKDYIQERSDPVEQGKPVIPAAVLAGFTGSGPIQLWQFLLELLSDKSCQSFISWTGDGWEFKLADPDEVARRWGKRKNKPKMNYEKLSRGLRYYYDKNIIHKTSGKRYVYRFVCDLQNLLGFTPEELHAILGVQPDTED
Method in brief: as §1

SPDEF = biological target: T4, SPDEF (Homo sapiens, UniProt O95238 1-335)
T4 sequence: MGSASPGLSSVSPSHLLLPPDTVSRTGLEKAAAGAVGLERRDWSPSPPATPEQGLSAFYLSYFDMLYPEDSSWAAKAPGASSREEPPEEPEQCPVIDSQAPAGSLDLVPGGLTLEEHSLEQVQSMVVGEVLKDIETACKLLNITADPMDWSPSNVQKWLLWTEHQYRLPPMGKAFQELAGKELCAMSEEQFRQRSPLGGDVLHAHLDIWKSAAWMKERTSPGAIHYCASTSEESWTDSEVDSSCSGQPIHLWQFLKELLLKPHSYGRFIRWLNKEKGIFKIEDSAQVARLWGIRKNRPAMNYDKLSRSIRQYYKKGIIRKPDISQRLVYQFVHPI
Method in brief: as §1

ETV7 = biological target: T5, ETV7 (Homo sapiens, UniProt Q9Y603 1-341)
T5 sequence: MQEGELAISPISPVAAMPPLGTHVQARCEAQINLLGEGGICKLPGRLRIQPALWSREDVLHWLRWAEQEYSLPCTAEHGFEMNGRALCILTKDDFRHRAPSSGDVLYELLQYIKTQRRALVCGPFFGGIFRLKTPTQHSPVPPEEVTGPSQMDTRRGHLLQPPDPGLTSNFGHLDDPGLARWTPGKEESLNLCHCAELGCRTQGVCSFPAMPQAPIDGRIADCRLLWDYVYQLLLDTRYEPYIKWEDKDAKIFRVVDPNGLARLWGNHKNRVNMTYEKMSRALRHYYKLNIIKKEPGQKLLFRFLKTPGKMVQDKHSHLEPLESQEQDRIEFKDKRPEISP
Method in brief: as §1

ELF5 = biological target: T6, ELF5 (Homo sapiens, UniProt Q9UKW6-2 1-255)
T6 sequence: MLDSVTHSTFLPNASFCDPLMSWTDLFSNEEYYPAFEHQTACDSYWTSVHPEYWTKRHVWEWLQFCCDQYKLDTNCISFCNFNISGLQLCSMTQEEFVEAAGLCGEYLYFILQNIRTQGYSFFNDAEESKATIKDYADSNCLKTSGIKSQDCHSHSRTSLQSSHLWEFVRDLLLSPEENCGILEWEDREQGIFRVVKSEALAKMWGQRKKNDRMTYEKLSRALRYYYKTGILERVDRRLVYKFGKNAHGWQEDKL
Method in brief: as §1

ETV3 = biological target: T7, ETV3 (Homo sapiens, UniProt P41162-2 1-143)
T7 sequence: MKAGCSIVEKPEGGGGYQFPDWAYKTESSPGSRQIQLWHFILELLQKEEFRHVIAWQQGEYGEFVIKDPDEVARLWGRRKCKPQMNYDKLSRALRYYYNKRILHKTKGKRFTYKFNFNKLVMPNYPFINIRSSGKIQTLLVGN
Method in brief: as §1

ETV6 = ETV6 (Homo sapiens, UniProt P41212 1-452)
Sequence of ETV6 (P41212 whole entry): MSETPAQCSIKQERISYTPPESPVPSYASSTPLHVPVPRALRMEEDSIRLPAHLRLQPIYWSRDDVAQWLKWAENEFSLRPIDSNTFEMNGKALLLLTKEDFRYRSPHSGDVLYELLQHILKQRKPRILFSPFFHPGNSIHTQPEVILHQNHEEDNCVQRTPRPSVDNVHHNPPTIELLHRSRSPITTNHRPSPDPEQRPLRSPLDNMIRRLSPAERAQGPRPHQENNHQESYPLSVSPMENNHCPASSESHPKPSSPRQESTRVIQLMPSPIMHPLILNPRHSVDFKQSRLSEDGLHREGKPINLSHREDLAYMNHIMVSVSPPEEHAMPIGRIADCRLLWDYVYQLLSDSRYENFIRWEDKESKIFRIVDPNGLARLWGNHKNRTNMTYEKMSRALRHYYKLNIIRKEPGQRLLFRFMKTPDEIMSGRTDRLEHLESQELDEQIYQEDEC
Method in brief: as §1

Sequence	binding signal (ERF)	binding signal (ETV3L)	binding signal (ETS2)	binding signal (SPDEF)	binding signal (ETV7)	binding signal (ELF5)	binding signal (ETV3)	binding signal (ETV6)
CCATAA	1.24 fold enrichment (6-mer frequency, TF over GST control)	1.22 fold enrichment (6-mer frequency, TF over GST control)	1.22 fold enrichment (6-mer frequency, TF over GST control)	1.12 fold enrichment (6-mer frequency, TF over GST control)	1.15 fold enrichment (6-mer frequency, TF over GST control)	1.1 fold enrichment (6-mer frequency, TF over GST control)	1.25 fold enrichment (6-mer frequency, TF over GST control)	1.21 fold enrichment (6-mer frequency, TF over GST control)
AAGCCT	1.17 fold enrichment (6-mer frequency, TF over GST control)	1.23 fold enrichment (6-mer frequency, TF over GST control)	1.22 fold enrichment (6-mer frequency, TF over GST control)	1.02 fold enrichment (6-mer frequency, TF over GST control)	1.3 fold enrichment (6-mer frequency, TF over GST control)	1.2 fold enrichment (6-mer frequency, TF over GST control)	1.3 fold enrichment (6-mer frequency, TF over GST control)	1.23 fold enrichment (6-mer frequency, TF over GST control)
TGAATT	1.14 fold enrichment (6-mer frequency, TF over GST control)	1.17 fold enrichment (6-mer frequency, TF over GST control)	1.16 fold enrichment (6-mer frequency, TF over GST control)	1.11 fold enrichment (6-mer frequency, TF over GST control)	1.21 fold enrichment (6-mer frequency, TF over GST control)	1.13 fold enrichment (6-mer frequency, TF over GST control)	1.16 fold enrichment (6-mer frequency, TF over GST control)	1.03 fold enrichment (6-mer frequency, TF over GST control)
ATTTTT	1.21 fold enrichment (6-mer frequency, TF over GST control)	1.2 fold enrichment (6-mer frequency, TF over GST control)	1.1 fold enrichment (6-mer frequency, TF over GST control)	1.15 fold enrichment (6-mer frequency, TF over GST control)	1.19 fold enrichment (6-mer frequency, TF over GST control)	1.16 fold enrichment (6-mer frequency, TF over GST control)	1.17 fold enrichment (6-mer frequency, TF over GST control)	1.17 fold enrichment (6-mer frequency, TF over GST control)
ATGATA	1.21 fold enrichment (6-mer frequency, TF over GST control)	1.22 fold enrichment (6-mer frequency, TF over GST control)	1.17 fold enrichment (6-mer frequency, TF over GST control)	1.22 fold enrichment (6-mer frequency, TF over GST control)	1.16 fold enrichment (6-mer frequency, TF over GST control)	1.23 fold enrichment (6-mer frequency, TF over GST control)	1.2 fold enrichment (6-mer frequency, TF over GST control)	1.18 fold enrichment (6-mer frequency, TF over GST control)
TAGCTT	1.29 fold enrichment (6-mer frequency, TF over GST control)	1.24 fold enrichment (6-mer frequency, TF over GST control)	1.29 fold enrichment (6-mer frequency, TF over GST control)	1.08 fold enrichment (6-mer frequency, TF over GST control)	1.16 fold enrichment (6-mer frequency, TF over GST control)	1.22 fold enrichment (6-mer frequency, TF over GST control)	1.16 fold enrichment (6-mer frequency, TF over GST control)	1.28 fold enrichment (6-mer frequency, TF over GST control)
CAACTT	1.44 fold enrichment (6-mer frequency, TF over GST control)	1.51 fold enrichment (6-mer frequency, TF over GST control)	1.6 fold enrichment (6-mer frequency, TF over GST control)	1.49 fold enrichment (6-mer frequency, TF over GST control)	1.37 fold enrichment (6-mer frequency, TF over GST control)	1.61 fold enrichment (6-mer frequency, TF over GST control)	1.55 fold enrichment (6-mer frequency, TF over GST control)	1.62 fold enrichment (6-mer frequency, TF over GST control)
CTCCAA	1.32 fold enrichment (6-mer frequency, TF over GST control)	1.28 fold enrichment (6-mer frequency, TF over GST control)	1.32 fold enrichment (6-mer frequency, TF over GST control)	1.33 fold enrichment (6-mer frequency, TF over GST control)	1.52 fold enrichment (6-mer frequency, TF over GST control)	1.23 fold enrichment (6-mer frequency, TF over GST control)	1.23 fold enrichment (6-mer frequency, TF over GST control)	1.28 fold enrichment (6-mer frequency, TF over GST control)
ACTGAT	1.26 fold enrichment (6-mer frequency, TF over GST control)	1.25 fold enrichment (6-mer frequency, TF over GST control)	1.28 fold enrichment (6-mer frequency, TF over GST control)	1.1 fold enrichment (6-mer frequency, TF over GST control)	1.13 fold enrichment (6-mer frequency, TF over GST control)	1.22 fold enrichment (6-mer frequency, TF over GST control)	1.25 fold enrichment (6-mer frequency, TF over GST control)	1.2 fold enrichment (6-mer frequency, TF over GST control)
